Data: PubChem BioAssay
Active and inactive are the calls of the source.

Key:
[1] = tested on: PRMT1 (protein arginine N-methyltransferase 1); assay: small molecules binding arginine methyltransferase PRMT1 – biochemical, small-molecule microarray, 635 nm fluorescence, primary screen (AID 1088); settings: higher = more signal;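 further: binding of Prmt1 protein to compounds spotted on small-molecule microarray slides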
[2] = growth effects on S. cerevisiae YJM789 – YJM789 clinical isolate, OD600, 24 h, basal, primary screen (AID 1089); settings: higher = more signal, called active from +8 up or from −8 down;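 further: growth of clinical yeast isolate S. cerevisiae YJM 789 seeded 1000 cells per well; test concentration not given here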
[3] = S. pombe growth modifiers, basal conditions – strain 972, OD600, 24 h, no modulator, primary screen (AID 1090);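 further: basal condition with compound alone and no growth modifier present; test concentration not given here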; settings: S. pombe 972 growth, higher = more signal, called active from +8 up or from −8 down
[4] = budding yeast growth modifiers under rapamycin – strain BY4716, OD600, 96 h, primary screen (AID 1091); further: test concentration not given here; settings: S. cerevisiae BY4716 + rapamycin, higher = more signal, called active from +8 up or from −8 down
[5] = molecular target: Torsin-1A-interacting protein 2 (Homo sapiens) (UniProt Q8NFQ8); assay: small molecules binding lysate-expressed LULL1 – cell lysate, human LULL1 lysate, 635/667 nm fluorescence, primary screen (AID 1092); settings: small-molecule microarray, hLULL1 lysate binding, 635 nm fluorescence; higher = more signal;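 further: probe is lysate of COS7 cells overexpressing human LULL1; score merges per-feature 667 nm fluorescence with signal-to-noise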
Sequence of Torsin-1A-interacting protein 2 (Homo sapiens) (Q8NFQ8 whole entry, looked up): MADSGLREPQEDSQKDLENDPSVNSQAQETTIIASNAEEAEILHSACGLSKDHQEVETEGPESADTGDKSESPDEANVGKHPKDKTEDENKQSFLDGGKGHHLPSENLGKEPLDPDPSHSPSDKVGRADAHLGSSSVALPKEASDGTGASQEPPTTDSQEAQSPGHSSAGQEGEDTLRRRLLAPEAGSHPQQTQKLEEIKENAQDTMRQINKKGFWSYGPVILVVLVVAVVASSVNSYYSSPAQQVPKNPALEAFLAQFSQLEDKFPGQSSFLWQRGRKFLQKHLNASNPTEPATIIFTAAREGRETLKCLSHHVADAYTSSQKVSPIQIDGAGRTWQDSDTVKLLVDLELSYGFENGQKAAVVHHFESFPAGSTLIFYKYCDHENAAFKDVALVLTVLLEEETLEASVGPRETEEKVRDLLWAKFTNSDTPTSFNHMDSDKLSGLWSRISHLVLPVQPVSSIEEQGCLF

[6] = optical density change of DRC41 E. coli – strain DRC41, OD650, 24 h, E. coli filamentation project, primary screen (AID 1093);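 further: MC1000 strain lacking acrAB efflux and sulA so SOS filamentation is blocked; test concentration not given here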; settings: E. coli DRC41 growth, higher = more signal, called active from +8 up or from −8 down
[7] = probe aLefty2 binding to arrayed compounds – biochemical, biotinylated probe, 635/667 nm fluorescence, primary screen (AID 1094); settings: small-molecule microarray, higher = more signal;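 further: score merges spot fluorescence near 667 nm with spot signal-to-noise ratio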
[8] = tested on: Noggin (protein binding on small-molecule microarray); assay: small molecules binding Noggin protein – biochemical, 635/667 nm fluorescence, primary screen (AID 1095); settings: 635 nm fluorescence, higher = more signal;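 further: score merges 667 nm feature fluorescence with signal to noise over triplicate slides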
[9] = molecular target: Neurogenic locus notch homolog protein 3 (Homo sapiens) (UniProt Q9UM47); assay: small molecules binding NOTCH3 protein – biochemical, 635/667 nm fluorescence, primary screen (AID 1096); settings: small-molecule microarray, 635 nm fluorescence, higher = more signal
Sequence of Neurogenic locus notch homolog protein 3 (Homo sapiens) (Q9UM47 whole entry, looked up): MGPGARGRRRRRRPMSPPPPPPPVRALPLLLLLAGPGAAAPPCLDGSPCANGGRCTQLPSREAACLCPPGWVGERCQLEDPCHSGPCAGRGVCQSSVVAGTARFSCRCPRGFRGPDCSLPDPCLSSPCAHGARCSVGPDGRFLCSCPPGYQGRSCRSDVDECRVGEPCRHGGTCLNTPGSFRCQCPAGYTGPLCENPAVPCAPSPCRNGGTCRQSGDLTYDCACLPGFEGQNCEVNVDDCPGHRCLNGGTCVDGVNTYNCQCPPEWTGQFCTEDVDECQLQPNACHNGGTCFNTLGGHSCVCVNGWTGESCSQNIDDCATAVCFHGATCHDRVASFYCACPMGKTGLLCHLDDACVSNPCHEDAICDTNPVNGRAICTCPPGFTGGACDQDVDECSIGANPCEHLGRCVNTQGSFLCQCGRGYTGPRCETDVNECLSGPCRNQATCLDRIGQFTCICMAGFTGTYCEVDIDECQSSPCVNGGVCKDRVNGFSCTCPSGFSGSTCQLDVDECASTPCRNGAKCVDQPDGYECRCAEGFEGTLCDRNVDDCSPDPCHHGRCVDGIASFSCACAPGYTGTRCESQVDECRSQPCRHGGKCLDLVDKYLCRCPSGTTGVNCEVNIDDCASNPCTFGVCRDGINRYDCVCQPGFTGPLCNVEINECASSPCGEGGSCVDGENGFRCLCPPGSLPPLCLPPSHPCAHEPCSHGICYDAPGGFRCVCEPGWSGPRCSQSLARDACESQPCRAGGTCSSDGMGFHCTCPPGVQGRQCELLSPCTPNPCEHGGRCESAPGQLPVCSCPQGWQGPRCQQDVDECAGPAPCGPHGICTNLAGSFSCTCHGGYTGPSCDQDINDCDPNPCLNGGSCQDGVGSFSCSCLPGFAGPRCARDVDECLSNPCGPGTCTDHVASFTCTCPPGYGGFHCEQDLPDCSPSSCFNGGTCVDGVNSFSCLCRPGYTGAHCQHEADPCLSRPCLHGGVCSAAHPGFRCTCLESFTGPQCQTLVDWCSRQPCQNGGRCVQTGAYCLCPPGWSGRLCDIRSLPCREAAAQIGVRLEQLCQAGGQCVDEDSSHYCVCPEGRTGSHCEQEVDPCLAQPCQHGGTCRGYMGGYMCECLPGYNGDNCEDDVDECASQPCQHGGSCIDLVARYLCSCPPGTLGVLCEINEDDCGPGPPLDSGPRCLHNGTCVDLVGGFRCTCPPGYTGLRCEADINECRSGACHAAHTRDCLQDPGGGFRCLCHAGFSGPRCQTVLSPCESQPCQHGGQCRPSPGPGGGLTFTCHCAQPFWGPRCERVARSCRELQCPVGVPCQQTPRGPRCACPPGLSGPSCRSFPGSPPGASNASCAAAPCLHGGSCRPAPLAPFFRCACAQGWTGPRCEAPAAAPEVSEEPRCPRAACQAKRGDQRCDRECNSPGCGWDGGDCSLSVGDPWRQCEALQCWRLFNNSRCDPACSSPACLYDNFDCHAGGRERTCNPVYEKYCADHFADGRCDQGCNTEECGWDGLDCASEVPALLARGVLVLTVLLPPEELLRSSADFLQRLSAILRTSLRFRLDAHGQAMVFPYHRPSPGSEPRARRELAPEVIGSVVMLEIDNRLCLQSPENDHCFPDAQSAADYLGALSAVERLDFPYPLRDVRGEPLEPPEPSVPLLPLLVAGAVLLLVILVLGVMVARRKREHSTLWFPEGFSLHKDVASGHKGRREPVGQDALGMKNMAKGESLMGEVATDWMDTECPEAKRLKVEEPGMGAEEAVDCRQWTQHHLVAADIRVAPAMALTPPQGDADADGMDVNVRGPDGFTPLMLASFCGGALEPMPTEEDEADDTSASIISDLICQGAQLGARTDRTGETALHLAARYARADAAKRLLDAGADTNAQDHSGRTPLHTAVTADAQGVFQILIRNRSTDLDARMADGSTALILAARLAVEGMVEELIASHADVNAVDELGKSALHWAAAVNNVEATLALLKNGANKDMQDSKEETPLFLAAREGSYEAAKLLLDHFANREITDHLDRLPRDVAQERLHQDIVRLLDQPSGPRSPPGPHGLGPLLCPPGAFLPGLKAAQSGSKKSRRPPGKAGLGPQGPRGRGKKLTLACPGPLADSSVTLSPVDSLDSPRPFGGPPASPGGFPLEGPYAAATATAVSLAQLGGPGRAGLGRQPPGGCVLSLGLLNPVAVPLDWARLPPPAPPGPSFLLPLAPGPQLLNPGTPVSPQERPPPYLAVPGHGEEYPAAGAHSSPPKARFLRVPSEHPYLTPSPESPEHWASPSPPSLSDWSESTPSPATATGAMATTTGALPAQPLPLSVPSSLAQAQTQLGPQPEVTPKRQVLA

[10] = probe aEGFR binding to arrayed compounds – biochemical, biotinylated probe, 635/667 nm fluorescence, primary screen (AID 1097); settings: small-molecule microarray, higher = more signal;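 further: probe is a biotinylated anti-EGFR antibody binding compounds printed on slides; score combines fluorescence near 667 nm and signal to noise of each spot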
[11] = tested on: Plasmodium falciparum Sir2 (PF13_0152, Sir2A); assay: Plasmodium falciparum Sir2A binding compounds – biochemical, small-molecule microarray, 635 nm fluorescence, primary screen (AID 1098); settings: fluorescence 635 nm, higher = more signal;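 further: score merges spot fluorescence intensity with its signal-to-noise ratio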
[12] = probe aDKK1 binding to arrayed compounds – biochemical, biotinylated probe, 635/667 nm fluorescence, primary screen (AID 1099); settings: small-molecule microarray, higher = more signal;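 further: score merges 667nm spot fluorescence with signal to noise across triplicate slides; reference of the scale not given here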
[13] = probe aCHRDL2 binding to arrayed compounds – biochemical, biotinylated probe, 635/667 nm fluorescence, primary screen (AID 1100); settings: small-molecule microarray, higher = more signal
[14] = change in splice reporter luminescence, either direction, cell-based, HEK293, spliceosome inhibition project, primary screen (AID 1101); settings: HEK293 splicing luciferase reporter, 24 h, higher = more signal, called active from +8 up or from −8 down;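 further: HEK293 cells carrying a splicing-competent luciferase reporter gene; test concentration not given here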
[15] = molecular target: Fibroblast growth factor 10 (Homo sapiens) (UniProt O15520); assay: compounds binding fibroblast growth factor 10 – biochemical, small-molecule microarray, 635 nm fluorescence, primary screen (AID 1102); settings: FGF10 binding, fluorescence 635 nm, higher = more signal
Sequence of Fibroblast growth factor 10 (Homo sapiens) (O15520 whole entry, looked up): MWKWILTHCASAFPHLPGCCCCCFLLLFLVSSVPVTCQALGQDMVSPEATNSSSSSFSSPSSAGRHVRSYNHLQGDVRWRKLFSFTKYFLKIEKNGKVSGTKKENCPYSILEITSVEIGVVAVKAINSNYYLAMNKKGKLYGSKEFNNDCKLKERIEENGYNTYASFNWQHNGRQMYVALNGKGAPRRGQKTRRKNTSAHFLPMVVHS

[16] = tested on: glycogen synthase kinase-3 (GSK3A per assay name; protocol says GSK3B); assay: compounds binding glycogen synthase kinase-3 – biochemical, small-molecule microarray, 635 nm fluorescence, GSK3A, primary screen (AID 1103); settings: fluorescence 635 nm, higher = more signal; further: the record names both GSK3A and GSK3B
[17] = molecular target: Epidermal growth factor receptor (Homo sapiens) (UniProt P00533); assay: compounds binding epidermal growth factor receptor – biochemical, small-molecule microarray, 635 nm fluorescence, primary screen (AID 1104); settings: EGFR binding, higher = more signal;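 further: score merges 667 nm emission intensity with spot signal to noise over triplicate slides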
Sequence of Epidermal growth factor receptor (Homo sapiens) (P00533 whole entry, looked up): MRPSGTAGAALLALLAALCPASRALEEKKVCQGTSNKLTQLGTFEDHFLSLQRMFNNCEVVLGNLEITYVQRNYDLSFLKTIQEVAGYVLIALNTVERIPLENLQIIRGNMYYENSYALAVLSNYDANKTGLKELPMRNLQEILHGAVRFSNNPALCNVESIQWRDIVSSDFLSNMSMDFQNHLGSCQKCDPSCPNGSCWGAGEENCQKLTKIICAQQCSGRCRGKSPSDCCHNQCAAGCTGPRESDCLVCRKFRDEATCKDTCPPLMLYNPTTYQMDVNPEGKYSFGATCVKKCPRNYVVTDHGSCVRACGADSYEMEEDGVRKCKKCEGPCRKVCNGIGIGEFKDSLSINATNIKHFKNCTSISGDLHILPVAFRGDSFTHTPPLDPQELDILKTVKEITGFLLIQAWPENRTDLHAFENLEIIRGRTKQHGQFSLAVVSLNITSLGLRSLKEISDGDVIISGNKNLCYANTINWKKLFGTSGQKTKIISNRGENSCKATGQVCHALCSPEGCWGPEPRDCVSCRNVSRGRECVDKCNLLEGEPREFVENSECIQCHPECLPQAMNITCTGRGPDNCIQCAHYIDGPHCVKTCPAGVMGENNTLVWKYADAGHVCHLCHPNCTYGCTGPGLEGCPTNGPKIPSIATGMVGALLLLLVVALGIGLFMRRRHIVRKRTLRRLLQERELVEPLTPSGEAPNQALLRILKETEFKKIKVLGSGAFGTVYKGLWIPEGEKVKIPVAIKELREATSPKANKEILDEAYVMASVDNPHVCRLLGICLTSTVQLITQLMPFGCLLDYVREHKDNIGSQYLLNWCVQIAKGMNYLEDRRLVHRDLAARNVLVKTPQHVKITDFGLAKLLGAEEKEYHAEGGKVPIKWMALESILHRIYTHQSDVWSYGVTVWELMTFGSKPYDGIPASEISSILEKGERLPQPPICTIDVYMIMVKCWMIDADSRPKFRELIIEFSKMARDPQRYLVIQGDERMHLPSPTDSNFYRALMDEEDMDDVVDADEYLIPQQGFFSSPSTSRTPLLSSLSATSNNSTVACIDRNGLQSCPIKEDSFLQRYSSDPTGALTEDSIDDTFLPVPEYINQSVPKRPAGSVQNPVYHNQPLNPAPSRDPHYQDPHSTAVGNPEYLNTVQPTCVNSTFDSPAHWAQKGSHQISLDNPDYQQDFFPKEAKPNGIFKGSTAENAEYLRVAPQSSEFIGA

[18] = molecular target: Follistatin-related protein 3 (Homo sapiens) (UniProt O95633); assay: compounds binding follistatin-related protein 3 – biochemical, small-molecule microarray, 635 nm fluorescence, primary screen (AID 1105); settings: FSTL3 binding, higher = more signal;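 further: score merges emission near 667 nm and signal to noise per printed spot across three slides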
Sequence of Follistatin-related protein 3 (Homo sapiens) (O95633 whole entry, looked up): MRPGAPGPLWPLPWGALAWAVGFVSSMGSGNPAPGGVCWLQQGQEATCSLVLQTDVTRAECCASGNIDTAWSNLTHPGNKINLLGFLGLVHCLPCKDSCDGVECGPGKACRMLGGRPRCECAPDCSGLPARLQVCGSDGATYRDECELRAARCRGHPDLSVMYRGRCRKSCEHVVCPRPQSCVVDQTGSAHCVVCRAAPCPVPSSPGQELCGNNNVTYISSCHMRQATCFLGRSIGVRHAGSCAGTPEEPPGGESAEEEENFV

[19] = molecular target: Dickkopf-related protein 1 (Homo sapiens) (UniProt O94907); assay: small molecules binding DKK1 protein – biochemical, small-molecule microarray, 635 nm fluorescence scan, primary screen (AID 1106); settings: higher = more signal;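 further: score merges emission near 667 nm with signal to noise over three replicate slides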
Sequence of Dickkopf-related protein 1 (Homo sapiens) (O94907 whole entry, looked up): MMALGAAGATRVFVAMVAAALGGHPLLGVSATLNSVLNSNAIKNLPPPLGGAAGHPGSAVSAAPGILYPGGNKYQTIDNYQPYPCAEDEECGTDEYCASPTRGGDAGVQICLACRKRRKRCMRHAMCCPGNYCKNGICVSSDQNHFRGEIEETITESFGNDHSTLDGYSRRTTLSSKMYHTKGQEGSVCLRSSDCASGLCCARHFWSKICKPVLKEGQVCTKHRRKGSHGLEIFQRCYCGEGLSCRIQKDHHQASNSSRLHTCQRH

[20] = tested on: Inhibin beta A chain (activin A); assay: small molecules binding activin A – biochemical, small-molecule microarray, 635 nm fluorescence scan, primary screen (AID 1107); settings: INHBA, higher = more signal;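 further: mouse activin A protein probed at 4.33 µg/mL on printed slides; score merges bound-protein fluorescence near 667 nm with spot signal-to-noise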

| Structure (SMILES) | composite z-score [1] | z-score [2] | z-score [3] | z-score [4] | composite z-score [5] | z-score [6] | composite z-score [7] | composite z-score [8] | composite z-score [9] | composite z-score [10] | composite z-score [11] | composite z-score [12] | composite z-score [13] | z-score [14] | composite z-score [15] | composite z-score [16] | composite z-score [17] | composite z-score [18] | composite z-score [19] | composite z-score [20] |
| --- | --- | --- | --- | --- | --- | --- | --- | --- | --- | --- | --- | --- | --- | --- | --- | --- | --- | --- | --- | --- |
| COc1ccc([Si](C)(C)[C@@H]2[C@@H](CC(=O)N3CCC[C@H]3CO)O[C@]3(C(=O)N(Cc4cccc(I)c4)c4ccccc43)[C@H]2C)cc1 | 1.53 | -1.23 (inactive) | 0.0115 (inactive) | 1.14 (inactive) | 0.175 | 0.25 (inactive) | 0.0678 | 1.62 | 1.08 | 0.0807 | 0.541 | 0.0446 | 0.0665 | -0.404 (inactive) | 1.05 | 1.13 | 1.2 | 1.44 | 1.92 | 0.946 |
| O=C1C2C=CC(C(O)C=Cc3ccc([N+](=O)[O-])cc3)N(n3cnnc3)C2C(=O)N1Cc1ccccc1 (stereo not given) | 0.934 | -0.785 (inactive) | -3.83 (inactive) | -0.0166 (inactive) | 1.92 | -0.0783 (inactive) | 0.292 | -0.0663 | 0.989 | -0.0703 | 1.53 | 0.341 | 0.832 | 0.243 (inactive) | 0.466 | 0.587 | -0.0912 | 0.906 | 0.377 | 1.17 |
| C=CC[C@@]1(C(=O)N2CCCCC2)N=C(c2ccc(OCCCO)cc2)O[C@@H]1c1ccccc1CN=[N+]=[N-] | 1.55 | -1.87 (inactive) | 0.0315 (inactive) | 0.819 (inactive) | 3.67 | 0.912 (inactive) | 0.178 | 0.648 | 1.08 | 0.0528 | 1.23 | 0.952 | 1.04 | -0.431 (inactive) | 0.666 | -0.0684 | 0.17 | 1.15 | -0.187 | 0.711 |
| C[N+](C)(C)CCCC[C@@H]1NC(=O)[C@@H]2C[C@H](C(=O)NCCCCCCNC(=O)CS)[C@H](c3ccc(O)cc3)N2C1=O | 0.567 | 0.562 (inactive) | -0.0042 (inactive) | 0.525 (inactive) | 0.479 | -0.0327 (inactive) | -0.115 | -0.533 | -0.627 | -0.225 | 1.09 | -0.0559 | 0.492 | 0.00498 (inactive) | -0.387 | -1.28 | -0.502 | -1.58 | -0.141 | -0.655 |
| COCCOC(=O)N1C(=O)[C@@]2(c3cc(C#CC4(O)CCCCCC4)ccc31)[C@H](C(=O)Nc1nc3ccccc3s1)[C@H]1C(=O)O[C@H](c3ccccc3)[C@H](c3ccccc3)N1[C@@H]2c1ccc(OCCO)cc1 | 1.55 | 2.38 (inactive) | 1.32 (inactive) | 4.01 (inactive) | 1.87 | 0.76 (inactive) | -0.0458 | 1.45 | 1.09 | 0.0064 | 1.28 | 0.0895 | 0.0903 | -0.426 (inactive) | 1.25 | 1.3 | 0.583 | 1.37 | 0.84 | 0.8 |
| COCCOC(=O)N1C(=O)[C@@]2(c3cc(C#Cc4ccc(OC)cc4)ccc31)[C@H](c1ccc(O)cc1)N1[C@H](c3ccccc3)[C@H](c3ccccc3)OC(=O)[C@H]1[C@@H]2C(=O)Nc1nc2ccccc2s1 | 1.56 | 0.15 (inactive) | 0.0615 (inactive) | 0.684 (inactive) | 2.06 | -0.944 (inactive) | -0.0376 | 1.09 | 1.08 | -0.0103 | 0.666 | -0.037 | 0.0407 | -0.0561 (inactive) | 1.22 | 1.09 | 0.404 | 0.899 | 0.446 | 0.277 |
| COCCOC(=O)N1C(=O)[C@@]2(c3cc(C#CCCO)ccc31)[C@H](c1ccc(OCCO)cc1)N1[C@H](c3ccccc3)[C@H](c3ccccc3)OC(=O)[C@H]1[C@@H]2C(N)=O | 1.54 | 2.66 (inactive) | 0.245 (inactive) | 6.06 (inactive) | 2.78 | 0.719 (inactive) | -0.0383 | 0.626 | 1.08 | -0.0436 | 0.923 | 0.0909 | -0.0603 | -1.59 (inactive) | 0.874 | 1.3 | 0.587 | 0.829 | 0.441 | 0.257 |
| CC(=O)NCCCC[C@@H]1NC(=O)[C@H]2C[C@@H](C(=O)O)[C@@H](c3ccc(O)cc3)N2C1=O | 1.55 | 2.13 (inactive) | -2.62 (inactive) | 2.72 (inactive) | 2.84 | -0.817 (inactive) | 0.14 | 1.67 | 1.04 | 0.138 | 1.43 | 0.13 | 0.372 | -0.177 (inactive) | 1.32 | 1.34 | 1.02 | 1.44 | 1.28 | 1.47 |
| NC(=O)[C@@H]1[C@H]2C(=O)O[C@H](c3ccccc3)[C@H](c3ccccc3)N2[C@H](c2ccc(O)cc2)[C@@]12C(=O)Nc1ccc(C#CC3=CCCCC3)cc12 | 1.55 | 1.98 (inactive) | 1.4 (inactive) | 2.74 (inactive) | 3.22 | -0.716 (inactive) | -0.21 | 0.87 | 1.11 | -0.176 | 0.735 | -0.0562 | -0.42 | -2.28 (inactive) | 0.676 | 0.439 | -0.122 | 0.31 | -0.333 | 0.763 |
| COC(=O)[C@@]1(Cc2ccc(F)cc2)[C@H]2c3cc(C(=O)N(C)C)n(Cc4ccc(C)o4)c3C[C@H]2CN1C(=O)c1ccccc1 | 0.323 | -0.319 (inactive) | -7.9 (inactive) | 0.792 (inactive) | 3.05 | -0.386 (inactive) | 1.26 | -0.386 | -0.124 | 0.763 | 1.29 | 2.05 | 0.495 | -1.6 (inactive) | 0.152 | 0.102 | -1.87 | -1.13 | -1.39 | 1.07 |
